PubChem BioAssay AID2288 (National Center for Advancing Translational Sciences (NCATS), 2010)
In all, about 340,000 compounds went through this assay and fewer than 10 were called active. Inconclusive results (about 2%) are left out. The list is a sample of the results. Unmarked numbers belong to inactive results. Calls come from the whole dose curve; as a rule, active = well fitted curve in the direction sought with a large enough effect; inconclusive = small, poorly fitted or top-dose-only effect, or another doubt; inactive = no such curve, though single readings can be large or run the other way.

assay: qHTS Assay for Modulators of miRNAs and/orActivators of miR-21; details: HeLa miR-21 FLuc reporter, luciferase, 48 h; series mostly up to 38.3 µM; activity change, positive = activation: at the top concentration;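 note: % of control where 0% means no effect; miR-21 action dims this reporter so a rising signal means less miR-21 action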
From the text: MLSCN Grant: 1 R21 NS059478-01 Assay Provider: Qihong Huang, The Wistar Institute NCGC Assay Overview: MicroRNAs (miRNAs) are endogenously encoded small (~20-25 nucleotides), nonprotein-coding RNAs that are involved in post-transcriptional repression of target messenger RNAs (mRNAs) (Le and Hannon, 2004). Estimated to be involved in the regulation of 30% of all protein-coding mRNAs (Filipowicz et al., 2008), miRNAs play a significant role in many biological processes including cellular differentiation and tissue development (Ghildiyal and Zamore, 2009).
NCGC Assay Protocol Summary: Reagents: HeLa cells stably expressing firefly luciferase (FLuc) under the control of a CMV promoter (upstream) and a miR-21 binding sequence directly downstream of the gene. These cells endogenously express miR-21. Control compounds used were compound C3 (provided by collaborator), N6-phenyladenosine (MP Biomedicals, 0215379625), and DMSO. Assay Summary: 6uL of HeLa miR-21-FLuc cells in assay buffer (DMEM, Invitrogen #21063-029; 10% FBS, HyClone #SH30071.03) were dispensed at 2000cells/well (3.3 x 10^5 cells/mL) into Greiner solid-white TC-treated 1536-well plates using a Multidrop Combi (Thermo Fisher Scientific). Plates were incubated for one hour at 37 degree Celsius, 95% humidity, 5% CO2. These assay plates were then treated with 23nL of compound or DMSO using a Kalypsys pin tool, which allows for delivery of a 24-point titration of each compound to the assay plate, with a final compound concentration ranging from approximately 40uM to 5pM. Assay plates were then incubated for 48 hours. After incubation, plates were allowed to come to RT for one hour prior to delivery of 3uL of 3X luciferase detection reagent. After a 15 minute incubation to allow for cell lysis, luciferase activity was measured using a ViewLux CCD imager (PerkinElmer), with an average exposure time of 2-12 seconds. Keywords: NIH Roadmap, MLPCN, MLSMR, qHTS, miR-21, microRNA, firefly luciferase, FLuc.

| Compound | activity change, positive = activation |
| --- | --- |
| COc1ccc(NC(=O)COCc2cc(-c3ccco3)on2)cc1 | 1.75% |
| O=C(CCSCc1cccc(F)c1)NCc1ccccc1 | 3.37% |
| CN(Cc1ccccc1)c1ccc(-c2nc(-c3ccccc3)no2)cc1[N+](=O)[O-] | 0.0426% |
| Cc1ccc(C(=O)Nc2cc3c(cc2N2CCCC2)n(C)c(=O)c(=O)n3C)cc1 | -7.41% |
| CCCOC(=O)c1c(NC(=O)c2cc3nc(-c4ccc(OC)cc4)cc(C(F)(F)F)n3n2)sc2c1CCCC2 | -6.35% |
| Cc1ccc(-c2nc(CS(=O)(=O)CC(=O)NCc3ccccc3Cl)c(C)o2)cc1 | 3.02% |
| Cc1nn(C(C)C(=O)NCCc2ccccc2)c(=O)c2c1sc1ccccc12 (stereo not drawn) | -34.9% |
| CCN(C(=O)Cn1cc(S(=O)(=O)N2CCN(c3ccccc3F)CC2)c2ccccc2c1=O)c1ccc(C)c(C)c1 | 3.6% |
| CCOC(=O)c1cccc(NC(=O)c2cc(S(=O)(=O)N3CCCC(C)C3)cn2C)c1 (stereo not drawn) | 13.2% |
| COc1ccc(-c2[nH]c3c(c2-c2c(-n4cccc4)n(C)c(=O)n(C)c2=O)c(=O)n(C)c(=O)n3C)cc1 | -3.83% |
| O=c1c2cccnc2n(Cc2cccc(F)c2)c(=O)n1Cc1ccccc1Cl | -6.44% |
| Cc1ccc(-c2nc(Cn3c(=O)cc(-c4ccccc4)c4c(C)nn(C)c43)c(C)o2)cc1 | 0.288% |
| COC(=O)c1c(NC(=O)C(C)Oc2ccc(Cl)c(C)c2)sc(C)c1C (stereo not drawn) | -18.3% |
| Cc1cccc(Cn2c(SCc3ccc(C(=O)N4CCC(C)CC4)cc3)nc3ccncc32)c1 | 25.3% |
| CCc1cnc2c(c1SCC(=O)c1ccccc1)c(=O)n(C)c(=O)n2C | -16.3% |
| CC(C)c1ccc(NC(=O)c2ccc(Cn3nc(N4CCN(c5ccccc5)CC4)ccc3=O)o2)cc1 | 2.33% |
| Cc1ccc(-c2nnc3c4ccccc4c(C)nn23)cc1NC(=O)c1cccc(Br)c1 | -9.57% |
| CC(=O)c1ccc(NC(c2ccc(F)cc2)c2nnc(-c3ccccc3)o2)cc1 (stereo not drawn) | 0.435% |
| CCN(C(=O)Cn1cnc2sc(C)c(S(=O)(=O)N3CCN(c4ncccn4)CC3)c2c1=O)c1ccccc1F | -1.51% |
| Cc1cccc(N2CCN(C3=C(c4ccccc4)C(=O)c4ccccc43)CC2)c1C | 16.4% |
| COc1cccc(NC(=O)c2csnn2)c1 | -36.8% |
| N#C/C(=C\c1cccc(F)c1)c1nc(-c2cc3c(ccc4ccccc43)oc2=O)cs1 | 2.83% |
| CC(=O)c1ccc(NC(=O)C2CCN(S(=O)(=O)c3c(C)noc3/C=C/c3ccc(C)cc3)CC2)cc1 | -1.89% |
| CCOc1ccccc1C(=O)NC1(C(F)(F)F)C(=O)Nc2c1c(=O)[nH]c(=O)n2-c1ccc(F)cc1 (stereo not drawn) | 4.18% |
| O=C1CN(C(=O)Nc2ccccc2C(F)(F)F)C(c2ccccc2)c2c(sc3c2CCCC3)N1 (stereo not drawn) | 1.97% |
| O=C1OC(C(=O)Nc2cccc(Br)c2)Cc2ccccc21 (stereo not drawn) | -45.3% |
| O=C(CCOc1ccccc1)N(Cc1cccnc1)c1nc2ccc(Cl)cc2s1 | -2.02% |

| Compound | activity change, positive = activation |
| --- | --- |
| CC(C)(C)NC(=O)CSc1nc(-c2ccc(F)cc2)cc(C(F)(F)F)n1 | 10.2% |
| O=C(CSc1nc2nccnc2c(=O)n1CCc1c[nH]c2ccccc12)Nc1ccccc1F | 11.4% |
| Cn1c(SCC(=O)N2CCCc3ccccc32)ncc(C(=O)Nc2ccc(F)cc2)c1=O | -2.64% |
| Cc1ccc(Cl)cc1N(C)C(=O)Cn1nc(Cc2cccnc2)c2ccccc2c1=O | -8.75% |
| COc1ccc(SCc2cc(=O)c3ccc(C)c(C)c3[nH]2)cc1 | 1.63% |
| Cc1cccc(OCCSc2nc3ccccc3n2CC(=O)N2CCCCC2)c1C | 8.76% |
| COc1ccc(NC(=O)C(c2ccccc2)N2Cc3ccccc3C2=O)cc1 (stereo not drawn) | -2.4% |
| CCCN1CN=C(NS(=O)(=O)c2ccc(NC(C)=O)cc2)NC1 | -7.13% |
| COc1ccc(-c2nn3c(=O)cc(CN4CCN(C(=O)c5ccc(OC)c(OC)c5)CC4)nc3s2)cc1 | -0.908% |
| CCOC(=O)c1c(C)[nH]c(C)c1S(=O)(=O)N(C)CC(=O)N1CCN(c2ccccc2)CC1 | -3.7% |
| COc1ccc2c(c1)c(=O)c(C(=O)c1ccccc1)cn2CC(=O)Nc1ccc2c(c1)OCCO2 | -0.936% |
| Cc1ccc(CNS(=O)(=O)c2ccc(C(=O)N(C)C)s2)cc1 | -3.73% |
| COc1ccc(-c2c3c(=O)n(C)c(=O)n(C)c3c3c(C)nc4ccccc4n23)cc1 | 0.257% |
| Cc1ccc(CN(C(=O)COc2ccc(Cl)cc2C)C2CCS(=O)(=O)C2)o1 (stereo not drawn) | -1.35% |
| Cc1ccc(NC(=O)c2ccc3[nH]c(C)cc(=O)c3c2)c(C)c1 | -42.2% |
| Cc1ccccc1CCNC(=O)C1CCN(c2nc3ccccc3nc2C(F)(F)F)CC1 | 6.8% |
| COC(=O)c1ccc(NC(=O)CCc2c(C)nn(-c3ccc(N4CCCC4)nn3)c2C)cc1 | 0.69% |
| Cc1cc(C)cc(NC(=O)c2cnc3sc(N4CCCC4)nn3c2=O)c1 | 8.36% |
| O=C(Cn1cnc2c(oc3ccccc32)c1=O)Nc1ccc(OC(F)(F)F)cc1 | -0.243% |
| COc1ccccc1C(=O)OCc1cc(=O)n2nc(-c3cccs3)sc2n1 | -12.8% |
| Cc1ccc(-c2nnc(SCc3ccccc3C)o2)cc1 | -49.1% |
| CCN(CC)C(=O)CSc1nc2ccsc2c(=O)n1Cc1ccccc1Cl | 9.18% |
| COc1ccc(CCNCc2c(C(=O)O)c(C)n(Cc3cccc(C)c3)c2C)cc1OC | 0.673% |
| COc1ccc(-n2c(=O)c3c(c4cc(OC)ccc4n3C)n(Cc3cccc(C)c3)c2=O)cc1 | -0.701% |
| COc1ccc(OC)c(CCNC(=O)CCCn2c(=O)c3cccn3c3cccnc32)c1 | -7.82% |
| Cc1nn2c(=O)cc(COC(=O)c3cccc(NC(=O)COc4ccccc4Cl)c3)nc2s1 | -1.72% |
